{
  "source": "PubChem BioAssay (NCATS)",
  "note": "The source made the active and inactive calls. The call rests on the fitted dose curve; in most records, active means well fitted curve in the direction sought with a large enough effect; inconclusive means small, poorly fitted or top-dose-only effect, or effect the other way, or another doubt; inactive means no such curve, though single readings can be large or run the other way.",
  "data": [
    {"assay": "qHTS of Nrf2 Activators: LOPAC Validation (AID 624149)", "details": "Nrf2/ARE reporter cell assay; series mostly up to 46.1 µM", "text": "Many diseases have some form of oxidative stress injury and ties to inflammation, causing a host of problems for the patient. The antioxidant response element (ARE) plays an important role in alleviating the harmful effects of oxidative stress. The antioxidant response element (ARE) is a transcriptional regulatory element involved in the activation of genes coding for a number of antioxidant proteins and detoxifying enzymes. These enzymes work in concert to protect tissues from oxidative insults and chemical toxicities in human hepatocytes and immune cells. The protective effects of ARE activation are primarily triggered through Nrf2 (NF-E2-related factor) binding to and activating AREs. It is known that Nrf2 controls the production of over 250 antioxidant and detoxification proteins (Hu et al., 2006), thereby protecting tissues by increasing cellular antioxidant content and suppressing inflammatory signaling pathways. The transcription factor Nrf2 is a central link between oxidative chemicals, such as phenolic antioxidants and electrophilic compounds, and the activation of ARE. Nrf2 levels are constitutively low as a consequence of its interaction with Keap1, which targets its degradation (Zipper and Mulcahy, 2002). Electrophiles react with key cysteine residues in Keap1, releasing Nrf2 and allowing its translocation to the nucleus. Once within the nucleus, Nrf2 complexes with coactivators such as p300, and binds to the AREs to induce gene transcription of cytoprotective enzymes, resulting in the prevention of toxicity. Activation of Nrf2 protects tissues by increasing cellular antioxidant content and suppressing inflammatory signaling pathways. Identifying novel and potent Nrf2 activators by using the AREc32 cell line to detect ARE activation by small molecules will lead to the identification and development of probes to study protective pathways in multiple tissues. These specific probes are essential to study the ARE pathway, and eventually to determine whether this pathway does activate genes that could protect against a host of diseases, including cardiovascular diseases, obesity, diabetes, Alzheimer's, and Parkinson's disease.\nThis project's aim is to identify novel and potent Nrf2 activators by using the AREc32 cell line to detect ARE activation by small molecules, which will lead to the identification and development of probes to study the ARE pathway.\nNIH Chemical Genomics Center [NCGC]\nNIH Molecular Libraries Probe Centers Network [MLPCN]\nAssay Submitter (PI): Curtis Klaassen, University of Kansas Medical Center\n5 uL of 1000 cells/well of AREc32_Fluc cells are seeded into 1536-well plate in OPTI-MEM medium with 5% FBS. The plates are incubated overnight at 37 deg C with 5% CO2. Then through pin tool transfer, 23 nL of compounds are added to each well before a 24 hr incubation at 37 deg C with 5% CO2. After the addition of 2.5 uL of Steady-Glo. the plates are kept at RT for 30 min, before they are read on the ViewLux", "values": [
      {"smiles": "C[C@]12CCC3C(CC[C@H]4C[C@H](O)CC[C@]34C)C1CC[C@@H]2C(=O)CO", "note": "(stereo not given in full)", "outcome": "inactive"},
      {"smiles": "S=C(NC1CCCCC1)N1CCC(c2cnc[nH]2)CC1", "outcome": "inactive"},
      {"smiles": "NC1CC1c1ccccc1", "note": "(stereo not given)", "outcome": "inactive"},
      {"smiles": "CCCN(CCC)[C@@H]1CCc2ccc(O)cc2C1", "outcome": "inactive"},
      {"smiles": "NCc1cc(=O)[nH]o1", "outcome": "inactive"},
      {"smiles": "NC(CP(=O)(O)O)C(=O)O", "note": "(stereo not given)", "outcome": "inactive"},
      {"smiles": "Cc1c(C(=O)c2cccc3ccccc23)c2cccc3c2n1[C@H](CN1CCOCC1)CO3", "outcome": "inactive"},
      {"smiles": "CCCN1CCO[C@@H]2c3cc(O)ccc3OC[C@H]21", "outcome": "inactive"},
      {"smiles": "NC(=O)CN1CC(O)CC1=O", "note": "(stereo not given)", "outcome": "inactive"},
      {"smiles": "c1ccc(C2(c3ccccc3)CC2C2=NCCN2)cc1", "note": "(stereo not given)", "outcome": "inactive"},
      {"smiles": "CC(Cc1ccc(O)cc1)NCC(O)c1cc(O)cc(O)c1", "note": "(stereo not given)", "outcome": "inactive"},
      {"smiles": "Cn1cnc(CCN)c1", "outcome": "inactive"},
      {"smiles": "C=CCN1CC[C@]23CCCCC2[C@H]1Cc1ccc(O)cc13", "note": "(stereo not given in full)", "outcome": "inactive"},
      {"smiles": "NC(N)=NOCCC(N)C(=O)O", "note": "(stereo not given)", "outcome": "inactive"},
      {"smiles": "CCCCc1ccc(C(=O)O)nc1", "outcome": "inactive"},
      {"smiles": "O=C(N[C@H]1CN2CCC1CC2)c1ccc(Cl)cc1", "outcome": "inactive"},
      {"smiles": "CC(C)NC(C)Cc1ccc(I)cc1", "note": "(stereo not given)", "outcome": "inactive"},
      {"smiles": "O=C(O)Cc1cnc[nH]1", "outcome": "inactive"},
      {"smiles": "C[C@@H](N)Cc1cnc[nH]1", "outcome": "inactive"},
      {"smiles": "O=C(Cc1ccc(Cl)c(Cl)c1)N1CCCCC1CN1CCCC1", "note": "(stereo not given)", "outcome": "inactive"},
      {"smiles": "Oc1ccc2c3c1O[C@H]1c4[nH]c5c(c4C[C@@]4(O)[C@@H](C2)N(CC2CC2)CC[C@]314)C[C@@]1(O)[C@H]2Cc3ccc(O)c4c3[C@@]1(CCN2CC1CC1)[C@H]5O4", "outcome": "inactive"},
      {"smiles": "Cc1nccc2c1[nH]c1ccccc12", "outcome": "inactive"},
      {"smiles": "CNCCc1c[nH]c2ccc(O)cc12", "outcome": "inactive"},
      {"smiles": "CCCN1CCC[C@H](c2cccc(O)c2)C1", "outcome": "inactive"},
      {"smiles": "CCCN(CCC)C1CCc2ccc(O)cc2C1", "note": "(stereo not given)", "outcome": "inactive"},
      {"smiles": "O=C(O)CC[N+](=O)[O-]", "outcome": "inactive"},
      {"smiles": "CS(=N)(=O)CC[C@H](N)C(=O)O", "note": "(stereo not given in full)", "outcome": "inactive"},
      {"smiles": "CC[C@@]1(O)C(=O)OCc2c1cc1n(c2=O)Cc2cc3ccccc3nc2-1", "outcome": "inactive"},
      {"smiles": "CC[C@@H](C(N)=O)N1CCCC1=O", "outcome": "inactive"},
      {"smiles": "CNCCc1ccc(O)c(O)c1", "outcome": "inactive"},
      {"smiles": "CN1C2CCC1CC(OC(=O)c1cc(Cl)cc(Cl)c1)C2", "note": "(stereo not given)", "outcome": "inactive"},
      {"smiles": "NC(=NCCC[C@H](N)C(=O)O)N[N+](=O)[O-]", "outcome": "inactive"},
      {"smiles": "c1ccc(CCCN2CCN(CCOC(c3ccccc3)c3ccccc3)CC2)cc1", "outcome": "inactive"},
      {"smiles": "C[C@]12N[C@H](Cc3ccccc31)c1ccccc12", "outcome": "inactive"},
      {"smiles": "CN[C@@H]1C[C@@H](c2ccc(Cl)c(Cl)c2)c2ccccc21", "outcome": "inactive"},
      {"smiles": "NC1CCc2cc(O)c(O)cc2C1", "note": "(stereo not given)", "outcome": "inactive"},
      {"smiles": "C/C=C(/C)C(=O)O[C@H]1C(C)=C2[C@H]([C@@H]1OC(=O)CCCCCCC)[C@@](C)(OC(C)=O)C[C@H](OC(=O)CCC)[C@@]1(O)[C@H]2OC(=O)[C@@]1(C)O", "outcome": "inactive"},
      {"smiles": "c1ccc2sc(C3(N4CCCCC4)CCCCC3)cc2c1", "outcome": "inactive"},
      {"smiles": "COc1cc(C(O)CN)ccc1O", "note": "(stereo not given)", "outcome": "inactive"},
      {"smiles": "CC(=O)NCCc1c[nH]c2ccccc12", "outcome": "inactive"}
    ]}
  ]
}
